MBNL1-CUG inh – qHTS Assay for Inhibitors of MBNL1-poly(CUG) RNA binding. Muscleblind-like protein 1 (Homo sapiens), Q9NR56. Potency, µM (series often up to 57.5 µM), inactives show top-dose activity change, negative = inhibition, actives largely listed as inhibitors. TR-FRET MBNL1-His/biotin-(CUG)12 binding, 665/545 ratio. 280,000 compounds, 0.036% hits; active means well fitted inhibition curve with a large enough effect in the signal ratio, with a control signal flat, not every such curve was filed as active; inconclusive means small, poorly fitted or top-dose-only effect, or effect the other way, or a change in a side signal; inactive means no such curve, though single readings can be large or run the other way; the % refers to the signal ratio; further: potency means the concentration at half of the fitted maximal effect; on the % scale 0 is the no-effect control and ±100 the full control effect
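Inhibition of protein-RNA binding appears as loss of TR-FRET between terbium anti-His antibody on MBNL1-His and streptavidin-XL665 on biotin-(CUG)12. Activity is normalized to buffer-only and uninhibited-complex controls.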
CBFb-RUNX1 inh – qHTS Assay for Compounds Blocking the Interaction Between CBF-beta and RUNX1 for the Treatment of Acute Myeloid Leukemia; Runt-related transcription factor 1 (Homo sapiens) + Core-binding factor subunit beta …; AlphaScreen CBFb-His/RUNX1-biotin binding, biochemical; Potency, µM (series often up to 59.8 µM), inactives show top-dose activity, negative = inhibition, most hits filed as inhibitors; 230,000 tested, under 10 active; further: % of control where 0% means no effect
Target sequence (Q01196 whole entry, looked up): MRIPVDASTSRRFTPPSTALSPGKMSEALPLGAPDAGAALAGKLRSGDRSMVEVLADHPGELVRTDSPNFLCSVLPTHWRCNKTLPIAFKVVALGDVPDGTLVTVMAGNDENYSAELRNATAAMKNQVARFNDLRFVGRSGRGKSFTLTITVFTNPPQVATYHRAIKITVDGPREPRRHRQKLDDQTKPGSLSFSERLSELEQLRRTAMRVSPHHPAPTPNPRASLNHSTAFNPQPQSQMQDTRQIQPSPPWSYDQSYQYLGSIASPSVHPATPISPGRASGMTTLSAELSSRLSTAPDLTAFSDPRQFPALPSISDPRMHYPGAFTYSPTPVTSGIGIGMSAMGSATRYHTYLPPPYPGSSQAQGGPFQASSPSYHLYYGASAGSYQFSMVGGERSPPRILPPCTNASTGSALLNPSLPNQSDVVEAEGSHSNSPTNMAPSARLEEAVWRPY
Target sequence (Q13951 whole entry, looked up): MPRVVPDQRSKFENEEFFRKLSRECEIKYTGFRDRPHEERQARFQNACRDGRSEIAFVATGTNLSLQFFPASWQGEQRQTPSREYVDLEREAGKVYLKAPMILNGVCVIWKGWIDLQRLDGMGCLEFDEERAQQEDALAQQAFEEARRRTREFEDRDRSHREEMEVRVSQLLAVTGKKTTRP
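CBF-beta (His) and RUNX1 (biotin), 30 nM each; 20 min preassociation; + compound, 15 min; + beads 50 ng each (Ni, streptavidin), 90 min; RT; AlphaScreen read.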
Six1-Eya2 inh – qHTS Assay for Inhibitors of the Six1/Eya2 Interaction; Homeobox protein SIX1 (Homo sapiens) + Protein phosphatase EYA2 (Homo sapiens), …; AlphaScreen GST-Six1/His-Eya2 binding, biochemical; stronger effect = lower value; activity change, % (test concentration not listed); 360,000 compounds, 0.56% hits; in the data active means activity change below about -65%; inconclusive means mostly about -30% to -63%; further: on the % scale 0 is the no-effect control and ±100 the full control effect
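Homogeneous AlphaScreen proximity assay pairing GST-Six1 with His-tagged Eya2 (added as 5X mix: 250 nM and 500 nM) in 50 mM Tris pH 8.0, 300 mM NaCl, 1 mM TCEP. Glutathione donor and nickel acceptor beads; 1 h, 37 °C, dark.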
CtBP-E1A blk – qHTS Assay for Inhibitors of the CtBP/E1A Interaction; CtBP / adenovirus E1A interaction (AlphaScreen); AlphaScreen GST-E1A/His-CtBP binding, 1536-well; stronger effect = lower value; 340,000 compounds, 0.49% hits; AID 651724, 2012; activity change, % (no concentration beside the values); in the data active means activity change below about -65%; inconclusive means mostly about -30% to -63%; further: on the % scale 0 is the no-effect control and ±100 the full control effect
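GST-E1A and His-tagged CtBP (125 nM each as 5X stock) were preincubated with pin-transferred compound for 2 h at 37 °C in the dark, then glutathione donor and nickel acceptor beads were added for 1 h before AlphaScreen reading.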
RORgamma inh – qHTS for inhibitors of ROR gamma transcriptional activity; Nuclear receptor ROR-gamma (Mus musculus), P51450; Drosophila S2 Gal4-RORgamma UAS-luciferase reporter, 20 h; Potency, µM (titrated, usually from 53.6 µM), inactives show at the top dose activity change, negative = inhibition, actives largely listed as inhibitors; 310,000 compounds, 5.4% hits; AID 2551, 2010; further: potency means the concentration at half of the fitted maximal effect; on the % scale 0 is the no-effect control and ±100 the full control effect; nearly all actives have a fitted effect of over 60% in size
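Schneider cells (Drosophila), stable Gal4 DBD–ROR gamma + UAS-luc; 1 hr cmpd preincubation; Cu2+ induction 700 uM final; 20 hr ambient; luminescence.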
Gal4-VP16 FLuc – VP16 counterscreen qHTS for inhibitors of ROR gamma transcriptional activity. Drosophila S2 Gal4-VP16 UAS-luciferase, luminescence, 20 h. Potency, µM (doses to about 53.6 µM), without a hit: top-dose activity, negative = inhibition, most hits filed as inhibitors. 310,000 compounds, 3.5% hits. AID 2546, 2010;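 further: Gal4-VP16 expression switched on by copper sulfate through the metallothionein promoter; potency means the concentration at half of the fitted maximal effect; on the % scale 0 is the no-effect control and ±100 the full control effect; nearly all actives have a fitted effect of over 50% in size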
* = called active by the depositor; [ ] = remark or other dose. An excerpt weighted towards active compounds, which were near 5.5% of everything screened. Unless noted, the call rests on the fitted dose curve; in most records, active means well fitted curve in the direction sought with a large enough effect; inconclusive means small, poorly fitted or top-dose-only effect, or another doubt; inactive means no such curve, though single readings can be large; an effect the other way counts as inactive or inconclusive.

Cc1ccsc1/C=N/NC(=O)c1nnn(-c2nonc2N)c1C was read as MBNL1-CUG inh 11.9%, Six1-Eya2 inh -5.0, CtBP-E1A blk 4.1, RORgamma inh inconclusive and Gal4-VP16 FLuc inconclusive.
`COc1ccc(N(C)S(=O)(=O)c2cccc(C(=O)NC3=NCCS3)c2)cc1` gave MBNL1-CUG inh -13.0%, CBFb-RUNX1 inh 3.4%, Six1-Eya2 inh 7.2, CtBP-E1A blk -10.3, RORgamma inh 6.31µM* and Gal4-VP16 FLuc inconclusive.
CC(=O)Nc1ccc(NC(=O)Cc2ccc(S(=O)(=O)N3CCCCC3)cc2)cc1 was read as Six1-Eya2 inh 22.0 and CtBP-E1A blk 0.0.
`O=C(CNC(=O)c1ccncc1)N/N=C/c1cc(Br)ccc1OCc1ccccc1` gave MBNL1-CUG inh 4.0%, CBFb-RUNX1 inh -9.3%, Six1-Eya2 inh -23.6, CtBP-E1A blk -18.7, RORgamma inh 6.0% and Gal4-VP16 FLuc 2.2%.
Screening CC(=O)N(C)C[C@H]1Oc2ncc(Br)cc2C(=O)N([C@H](C)CO)C[C@@H]1C returned Six1-Eya2 inh -0.1 and CtBP-E1A blk 4.3.
Screening COC(=O)CSc1nnc(-c2sc3ccccc3c2Cl)o1 returned MBNL1-CUG inh 21.6%, CBFb-RUNX1 inh -2.2%, Six1-Eya2 inh 7.3, CtBP-E1A blk -2.6, RORgamma inh inconclusive and Gal4-VP16 FLuc 20µM*.
For O=C(/C=C/c1c(Cl)cccc1Cl)n1cccn1 the results were MBNL1-CUG inh -13.5%, CBFb-RUNX1 inh 3.1%, Six1-Eya2 inh -1.9, CtBP-E1A blk 1.6, RORgamma inh inconclusive and Gal4-VP16 FLuc 11.2µM*.
Screening CN1/C(=C\C(=S)NC(=O)c2cccc(Br)c2)C(C)(C)c2ccccc21 returned MBNL1-CUG inh 69.7%, Six1-Eya2 inh -72.7*, CtBP-E1A blk -69.8*, RORgamma inh inconclusive and Gal4-VP16 FLuc 6.31µM*.
`COC(=O)CNc1nc(C2CC2)nc2c1nnn2Cc1ccccc1Cl` gave MBNL1-CUG inh -3.1%, CBFb-RUNX1 inh 10.0%, Six1-Eya2 inh 1.0, CtBP-E1A blk 2.6, RORgamma inh -23.6% and Gal4-VP16 FLuc -27.9%.
`O[C@@H]1[C@@H]2c3cc4c(cc3CN3CCC(=C[C@@H]1O)[C@H]23)OCO4` gave CBFb-RUNX1 inh 10.1%[21.7 µM], RORgamma inh inconclusive and Gal4-VP16 FLuc 2.51µM*.
CC(=O)OC[C@@H]1O[C@H](C/C=N\O[C@@H]2O[C@H](COC(C)=O)[C@@H](OC(C)=O)[C@H](OC(C)=O)[C@H]2OC(C)=O)C=C[C@@H]1OC(C)=O was read as CBFb-RUNX1 inh 3.5%[13.1 µM], RORgamma inh 3.1%[10 µM] and Gal4-VP16 FLuc -9.3%[10 µM].
Screening CCC(NC(=O)Nc1nnc(C(F)(F)F)s1)(C(F)(F)F)C(F)(F)F returned MBNL1-CUG inh 0.4%, CBFb-RUNX1 inh -0.8%, Six1-Eya2 inh 10.1, CtBP-E1A blk 2.8, RORgamma inh inconclusive and Gal4-VP16 FLuc 3.55µM*.
S=C(NCCc1ccccc1)Nc1c(Cl)cccc1Cl was read as MBNL1-CUG inh 1.0%, CBFb-RUNX1 inh 11.7%, Six1-Eya2 inh -5.2, CtBP-E1A blk -1.4, RORgamma inh 12.6µM* and Gal4-VP16 FLuc -27.2%.
For COc1cccc(-c2csc(N3CCN(C(=S)Nc4ccc(Cl)cc4)CC3)n2)c1 the results were MBNL1-CUG inh 3.8%, CBFb-RUNX1 inh 5.1%, Six1-Eya2 inh -13.7, CtBP-E1A blk 4.6, RORgamma inh inconclusive and Gal4-VP16 FLuc inconclusive.
`CC(C)(C)c1ccc(C(=O)N2CCC2(C)C(=O)NCc2cccs2)cc1` (configuration not stated) gave Six1-Eya2 inh -0.3 and CtBP-E1A blk 7.8.
C=CCOc1c(CNc2nccs2)cccc1OCC was read as MBNL1-CUG inh 3.4%, CBFb-RUNX1 inh 0.3%, Six1-Eya2 inh 11.7, CtBP-E1A blk 32.3, RORgamma inh 11.2µM* and Gal4-VP16 FLuc inconclusive.
CCCCNC(=S)Nc1ccccc1Cc1ccccc1 was read as MBNL1-CUG inh -1.5%, CBFb-RUNX1 inh 5.5%, Six1-Eya2 inh -4.0, CtBP-E1A blk -8.1, RORgamma inh -1.8% and Gal4-VP16 FLuc -3.6%.
C(=C\c1ccccc1)/C=N/Nc1nc2ccccc2[nH]1 was read as MBNL1-CUG inh 2.6%, CBFb-RUNX1 inh inconclusive, Six1-Eya2 inh -1.4, CtBP-E1A blk 2.7, RORgamma inh 3.16µM* and Gal4-VP16 FLuc 5.01µM*.
Screening Cc1ccc(CNC(=O)C2CCCN(S(=O)(=O)c3cccc4nonc34)C2)cc1 (configuration not stated) returned MBNL1-CUG inh 4.1%, Six1-Eya2 inh 2.5, CtBP-E1A blk -5.2, RORgamma inh -19.7% and Gal4-VP16 FLuc 3.1%.
For CC12CCC(C)(c3nc4ccccc4nc31)C2(C)C the results were MBNL1-CUG inh -6.2%, CBFb-RUNX1 inh 3.5%, Six1-Eya2 inh 8.9, CtBP-E1A blk 4.2, RORgamma inh -11.7% and Gal4-VP16 FLuc 1.7%.
Screening O=C(N/N=C/c1sc(=O)n(-c2ccccc2)c1Cl)c1ccncc1 returned MBNL1-CUG inh inconclusive, CBFb-RUNX1 inh 0.3%, Six1-Eya2 inh -24.4, CtBP-E1A blk -18.5, RORgamma inh 7.08µM* and Gal4-VP16 FLuc 11.2µM*.
`Cc1csc(-c2nc3ccccc3n2C(C)c2nc3ccccc3[nH]2)c1` (configuration not stated) gave Six1-Eya2 inh -0.9 and CtBP-E1A blk 5.9.
COc1ccc(C)cc1NCc1ccc(OC)c(C)c1OC was read as MBNL1-CUG inh -4.3%, Six1-Eya2 inh inconclusive, CtBP-E1A blk inconclusive, RORgamma inh -20.7% and Gal4-VP16 FLuc 8.9%.
CC1CCCCN1S(=O)(=O)c1ccc(NC(=O)c2cccs2)cc1 (configuration not stated) was read as MBNL1-CUG inh -1.3%, CBFb-RUNX1 inh 2.8%, Six1-Eya2 inh -4.5, CtBP-E1A blk 10.7, RORgamma inh 30.4% and Gal4-VP16 FLuc -2.0%.
CCOC(=O)c1csc(NC(=O)CC2CCCC2)n1 was read as MBNL1-CUG inh -7.1%, CBFb-RUNX1 inh 7.3%, Six1-Eya2 inh 6.5, CtBP-E1A blk 6.9, RORgamma inh 11.2µM* and Gal4-VP16 FLuc -19.8%.
Screening Cc1cc(C)cc(NC(=S)N2CCN(c3ccccn3)CC2)c1 returned MBNL1-CUG inh -4.6%, Six1-Eya2 inh -5.5, RORgamma inh 15.8µM* and Gal4-VP16 FLuc inconclusive.

Assay outcomes (PubChem)
